From PubChem BioAssay AID603 (National Center for Advancing Translational Sciences (NCATS), 2007)
The campaign covered roughly 71,000 compounds. About 180 (0.25%) were called active. Entries that show only a call come without a potency. For the sample, actives were picked, then their nearest neighbours and some compounds at random. Values without a mark were called inactive. The call rests on the fitted dose curve; in most records, active means well fitted curve in the direction sought with a large enough effect; inconclusive means small, poorly fitted or top-dose-only effect; inactive means flat fitted curve, though single readings scatter.

What follows are molecules tested on DNA polymerase III holoenzyme (E. coli) (assay: qHTS Assay for Inhibitors of DNA Polymerase III Holoenzyme System). Conditions: reconstituted DNA polymerase III holoenzyme replication, biochemical; series mostly up to 57.1 µM.
Procedure: NIH Molecular Libraries Screening Centers Network [MLSCN]
NIH Chemical Genomics Center [NCGC]
Assay Provider: Charles McHenry, University of Colorado
E. coli DNA polymerase III holoenzyme complex was assayed for DNA production by fluorescent detection of the double-stranded DNA product with PicoGreen dye. The holoenzyme complex was reconstituted from the following purified protein components: DNA Polymerase III, beta subunit processivity factor, SSB single-stranded DNA binding protein, and Primase. Single-stranded, circular M13Gori was used as a substrate with dNTPs and NTPs also supplied to the substrate reagent. Compounds from the NCGC collection were incubated with the holoenzyme mixture for 15 min at room temperature to allow binding to occur, and then the reaction was started by the addition of substrate. After 30 min incubation at room temperature, PicoGreen solution containing EDTA was added to stop the reaction and to visualize the double-stranded DNA produced. Reaction progress was measured in a ViewLux CCD imager in fluorescence intensity mode by using 480 nm excitation and 540 nm emission filter set.
NCGC Assay Protocol Summary:
Buffer. 50 mM Hepes-KOH, pH 7.5, 5 % Glycerol, 0.02% NP40, 30 mM potassium;
glutamate, 1.5 mM Magnesium Acetate, 16 uM TCEP.
Buffer in columns 3 and 4 as negative control (no enzyme).
Substrate solution: 5 uM each dATP, dGTP, dCTP and TTP, 50 uM each GTP, CTP, UTP and 200 uM ATP, 1.4 nM M13gori (final concentrations).
Enzyme: 154 nM SSB, 2 nM Primase, 1 nM Beta, 0.35 nM Pol III (final concentrations).
PicoGreen/EDTA: 10 mM Tris-HCl, 10 mM EDTA, 5 uM PicoGreen (final concentrations).
Control titration: ChemBridge 5805060 (from 10 mM, then 1:2, in duplicate) was pin-transferred to upper half of column 2.
Three uL of holoenzyme mixture were dispensed to 1536-well Greiner black solid bottom plates. Compounds and controls (23 nL) were transferred via Kalypsys PinTool. The plates were incubated for 15 min at room temperature, and then 1 uL of substrate solution was added to start the reaction. After room temperature incubation for 35 minutes, 1 uL of PicoGreen solution was added to each well and the plates were read 480 nm excitation and 540 nm emission using ViewLux (Perkin-Elmer) High-throughput CCD imager and fluorescence protocol settings.
Keywords: NIH Roadmap, MLSCN, MLI, MLSMR, qHTS, NCGC, DNA Polymerase III, DNAPol3, DNAPoly3, DNA replication targets
COc1ccc(N2C(=O)c3cccc4cccc(c34)C2=O)nn1 was tested, and the activity change, negative = inhibition was “inactive”.
COc1ccc(C(=O)N2CCC3(CC2)CCN(c2ccccn2)CC3)cc1 was tested, and the activity change, negative = inhibition was “inactive”.
For COc1ccc2oc(=O)c(C(=O)O)cc2c1, the activity change, negative = inhibition was “inactive”.
In the case of CC(=O)OCC(COC(C)=O)OC(C)=O, the activity change, negative = inhibition is reported as “inactive”.
With COc1ccc(NC(=O)N2CC3(CCN(C(C)=O)CC3)C2)cc1 the activity change, negative = inhibition was “inactive”.
For Cc1cc(NC(=O)COc2ccc(Cl)cc2Cl)n(CCC#N)n1, the activity change, negative = inhibition was “inactive”.
For CC(C)c1nnc(NC(=O)C2CCCN2S(=O)(=O)c2ccc(Cl)cc2)s1 (stereo not given), the activity change, negative = inhibition was “inactive”.
In the case of C[N+]1(CCN=C=NC2CCCCC2)CCOCC1, the activity change, negative = inhibition is reported as -1.6% [at 11.4 µM].
N#Cc1c(NC(=O)CSc2nc3ccccc3c(=O)n2Cc2ccco2)sc2c1CCCC2 was tested, and the activity change, negative = inhibition was “inactive”.
O=C(O)CC(C(=O)O)C(CC(=O)O)C(=O)O (stereo not given) was tested, and the activity change, negative = inhibition was “inactive”.
In the case of COc1ccccc1NC(=O)C1=C(C)Nc2nnnn2C1c1cccc(Br)c1 (stereo not given), the activity change, negative = inhibition is reported as “inactive”.
For O=C(c1ccc(O)cc1)c1ccc(C(=O)O)c(C(=O)O)c1, the activity change, negative = inhibition was “inactive”.
In the case of Oc1ccc(Cn2cc[nH]c2=S)cc1, the activity change, negative = inhibition is reported as “inactive”.
For CCC(C)(C)n1nnnc1C(c1cccs1)N1CCN(c2nc3ccccc3s2)CC1 (stereo not given), the activity change, negative = inhibition was “inactive”.
With Cc1cc(C)nc(SCc2ccccc2C#N)n1 the activity change, negative = inhibition was “inactive”.
In the case of CCOC(=O)c1sc(N(Cc2ccccc2)C(=O)CN2C(=O)CN(C)C2=O)nc1C, the activity change, negative = inhibition is reported as “inactive”.
For O=C(Nc1cccc(F)c1)N1CC2(CCN(C(=O)c3cnccn3)CC2)C1, the activity change, negative = inhibition was “inactive”.
With O=C(O)c1c(Br)c(Br)c(Br)c(Br)c1C1c2ccc(O)cc2Oc2cc(O)ccc21 the Potency was 0.0251 µM (active).
With CSc1ccc(S(=O)(=O)NCc2ccc(Cl)cc2)cc1 the activity change, negative = inhibition was “inactive”.
CC(=O)O[C@]1(C(C)=O)CC[C@@H]2[C@@H]3C=C(C)C4=CC(=O)CC[C@@]4(C)[C@H]3CC[C@]21C was tested, and the activity change, negative = inhibition was “inactive”.
With O=C(c1cc(C(F)(F)F)cc(C(F)(F)F)c1)N1CCC[C@@]2(CCN(c3ccccn3)C2)C1 the activity change, negative = inhibition was “inactive”.
In the case of CC1CCCC(C)N1CCCNC(=O)c1cc2c(=O)n(C)c3ccccc3c2n1C (stereo not given), the activity change, negative = inhibition is reported as “inactive”.
O=C(Cn1nnc(-c2ccc3c(c2)OCO3)n1)NCc1ccco1 was tested, and the activity change, negative = inhibition was “inactive”.
CC(C)C[C@@H](CC(=O)N[C@@H](CCC(=O)O)CC(=O)O)NC(=O)[C@@H]1CCCC[C@H]1NC(=O)C[C@@H](NC(=O)C[C@H](Cc1c[nH]c2ccccc12)NC(=O)[C@@H]1CCCC[C@H]1N)C(C)C was tested, and the activity change, negative = inhibition was “inactive”.
With c1ccc2nc(C3=NCCN3)cnc2c1 the activity change, negative = inhibition was “inactive”.
For N#Cc1ccccc1-c1ccc2ncnc(NCc3cccnc3)c2c1, the activity change, negative = inhibition was “inactive”.
In the case of CC1COC2C(O1)N(S(C)(=O)=O)CCN2S(C)(=O)=O (stereo not given), the activity change, negative = inhibition is reported as “inactive”.
For CCOc1ccccc1C1C(C(=O)OC)=CN(C)C=C1C(=O)OC, the activity change, negative = inhibition was “inactive”.
With Cc1ccnc(N)c1 the activity change, negative = inhibition was “inactive”.
COc1cccc(Cn2c(=O)c(-c3cc(F)cc(F)c3)nc3cnc(OC)nc32)c1 was tested, and the activity change, negative = inhibition was “inactive”.
In the case of CN(C)c1ncc2nc(-c3ccc(F)cc3)c(=O)n(Cc3ccc(F)cc3)c2n1, the activity change, negative = inhibition is reported as “inactive”.
COC(=O)C1=C(C)N(C)C(C)=C(C(=O)OC)C1c1cccc(Br)c1 was tested, and the activity change, negative = inhibition was “inactive”.
In the case of O=C1CC(c2ccccc2)C(=O)N1c1cccc(O)c1 (stereo not given), the activity change, negative = inhibition is reported as “inactive”.
Cc1cc(C)cc(NC(=O)C2CCN(c3nc(C)cc(C)n3)CC2)c1 was tested, and the activity change, negative = inhibition was “inactive”.
For Cc1cc(C)cc(N(CC(=O)NCC2CCCO2)S(=O)(=O)c2c(C)noc2C)c1 (stereo not given), the activity change, negative = inhibition was “inactive”.
COC(=O)[C@H](C)[C@H]1C[C@]1(C)[C@H](NC(=O)OCc1ccccc1)c1ccccc1 was tested, and the activity change, negative = inhibition was “inactive”.
In the case of N#C/C=C1\Sc2ccccc2C(=O)N1CC(=O)N1CCN(S(=O)(=O)c2ccccc2)CC1, the activity change, negative = inhibition is reported as “inactive”.
For CCOc1ccc(NC(=O)CCC(=O)n2nc(C)cc2C)cc1, the activity change, negative = inhibition was “inactive”.
With CC1CCN(c2oc(-c3ccccc3F)nc2C#N)CC1 the activity change, negative = inhibition was “inactive”.
Cc1noc(C)c1-c1nccc(N2CCOCC2)n1 was tested, and the activity change, negative = inhibition was “inactive”.
Cc1cc(C)cc(N(CC(=O)Nc2c(C)n(C)n(-c3ccccc3)c2=O)S(C)(=O)=O)c1 showed an activity change, negative = inhibition of 2.7% [at 11.4 µM].
CCOC(=O)N1CCN(C(=O)COc2ccc(Br)cc2)CC1 showed an activity change, negative = inhibition of 0.2% [at 11.4 µM].
For O=C(Nc1ccccc1C(=O)N1CCOCC1)C1CCC(=O)N1C1CCCC1 (stereo not given), the activity change, negative = inhibition was “inactive”.
For CCCCNC(=O)CSc1nnc(-c2ccco2)n1C, the activity change, negative = inhibition was “inactive”.
For COc1ccc(C)c(Cn2c(-c3nonc3N)nc3ccccc32)c1, the activity change, negative = inhibition was “inactive”.
With O=C1CN(C(=O)COC(=O)C2CC(=O)N(Cc3ccco3)C2)c2ccccc2N1 (stereo not given) the activity change, negative = inhibition was “inactive”.
CCCC[C@@H]1C[C@H]1C(NC(=O)c1ccco1)c1ccc(C(=O)OC)cc1 (stereo not given in full) was tested, and the activity change, negative = inhibition was “inactive”.
CCN1CCCC1CNC(=O)c1cc2c(=O)n(C)c3ccccc3c2n1C (stereo not given) was tested, and the Potency was 25.1 µM (active).
With COc1ccc2nc(N3CCCC(O)C3)c(C#N)cc2c1 (stereo not given) the activity change, negative = inhibition was “inactive”.
In the case of COc1ccccc1CNc1ncnc2ccc(-c3c(C)noc3C)cc12, the activity change, negative = inhibition is reported as “inactive”.
In the case of OCCNCCCCOc1ccccc1F, the activity change, negative = inhibition is reported as -4.9% [at 11.4 µM].
For CC(=O)Oc1ccccc1C(=O)Nc1ncc([N+](=O)[O-])s1, the activity change, negative = inhibition was “inactive”.
For O=S(=O)(c1cccc(S(=O)(=O)N2CCC(n3nnc4ccccc43)CC2)c1)N1CCCCC1, the activity change, negative = inhibition was “inactive”.
In the case of O=C(NCc1cccnc1)c1cn(-c2ccccc2)nc1-c1cccs1, the activity change, negative = inhibition is reported as “inactive”.
In the case of CC(=O)N1[C@H](C)C=C[C@]1(Cc1ccccc1)C(=O)NCc1ccccn1, the activity change, negative = inhibition is reported as “inactive”.
Cc1c(C)c2c(c(C)c1O)CC[C@@](C)(CN1CCN(c3cc(N4CCCC4)nc(N4CCCC4)n3)CC1)O2 was tested, and the activity change, negative = inhibition was “inactive”.
In the case of O=C(Nc1ccon1)c1cccc(Cl)c1, the activity change, negative = inhibition is reported as “inactive”.
With O=c1cc(-c2ccccc2)[nH]c2nc(Cl)ccc12 the activity change, negative = inhibition was “inactive”.
In the case of CCCCSc1nc2c(c(=O)n1CC)SC(C)C2 (stereo not given), the activity change, negative = inhibition is reported as “inactive”.
For CCOC(=O)CC1C(=O)NCCN1C(=O)COc1ccc(Br)cc1C (stereo not given), the activity change, negative = inhibition was “inactive”.
In the case of CC(Cc1ccccc1)C(=O)N(C)Cc1ccccc1 (stereo not given), the activity change, negative = inhibition is reported as “inactive”.
In the case of CS(=O)(=O)Nc1cccc(-c2cncnc2Nc2ccccc2)c1, the activity change, negative = inhibition is reported as “inactive”.
For CCCOC(=O)Cc1c(O)c2ccccc2[nH]c1=O, the activity change, negative = inhibition was “inactive”.
In the case of CCCCCCN(C(=O)CCCCCN1C(=O)NC(c2ccc(C(F)(F)F)cc2)C(C(=O)OCc2ccccc2)=C1C)C(C(=O)NCCCC)c1ccc(OCC(=O)OC)c(C(=O)OC)c1 (stereo not given), the activity change, negative = inhibition is reported as “inactive”.
Cc1[nH]c(N)nc(=S)c1CCCNc1ccccc1 was tested, and the activity change, negative = inhibition was -9.5% [at 11.4 µM].
